Source: PubChem BioAssay AID371 (SRMLSC, 2006)
Hit rate of the full screen: of about 3,300 compounds, about 280 (8.5%) were called active. Many of the other results were omitted from the sample, so actives are more common in it than they were. A number with no mark means an inactive call.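 Rule for the calls: active = mean growth inhibition over the two runs of 50% or more; inactive = mean growth inhibition under 50%.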

Test: A549 NSCLC cell proliferation inhibitors – ATP luminescence, human non-small cell lung line, primary screen (AID 371);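 note: compound exposure lasted 72 h before the ATP read; 0% = untreated cell signal and 100% = no luminescence left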
Conditions: at 10 µM, stronger effect = higher value

**Q.** Which growth inhibition does the source give for `COc1cc(C2NC(=O)NC(C)=C2C(=O)Nc2cccc(C)c2C)cc(OC)c1OC` (stereo unspecified) here?
**A.** 0.87%

**Q.** With `CCOc1ccc(C2=Nn3c(nnc3-c3cccnc3)SC2)cc1` as the molecule, how does the growth inhibition read?
**A.** 22.4%

**Q.** For `Cc1nc(SCC(=O)Nc2ccc3c(c2)OCO3)c(C#N)c2c1CCCC2`, which growth inhibition is on record?
**A.** 18.5%

**Q.** With `COc1ccc(C(=O)C(CN2CCCC2)c2ccccc2)cc1` (stereo unspecified) as the molecule, how does the growth inhibition read?
**A.** 88.2% (active)

**Q.** With `CCOC(=O)c1oc2cc(O)cc(C)c2c(=O)c1-c1cscn1` as the molecule, how does the growth inhibition read?
**A.** 4.18%

**Q.** With `c1ccc(-n2ncc3c(NCC4CCCO4)ncnc32)cc1` (stereo unspecified) as the molecule, how does the growth inhibition read?
**A.** 33.8%

**Q.** With `O=C1C2ON(c3ccccc3)C(c3ccncc3)C2C(=O)N1c1ccc(Br)cc1` (stereo unspecified) as the molecule, how does the growth inhibition read?
**A.** -9.58%

**Q.** Which growth inhibition does the source give for `Cc1cc(C)nc(N(C#N)CN2C(=O)c3ccccc3C2=O)n1` here?
**A.** -0.78%

**Q.** With `CCC(CC)n1[nH]c(=O)cc1N` as the molecule, how does the growth inhibition read?
**A.** 1.19%

**Q.** For `COC(=O)c1ccc(C2/C(=C(\O)c3cccc(OC)c3)C(=O)C(=O)N2CCCN(C)C)cc1` (stereo unspecified), which growth inhibition is on record?
**A.** 1.92%

**Q.** Which growth inhibition does the source give for `N#Cc1ccc(-c2cccnc2)nc1SCC(=O)Nc1sc2c(c1C#N)CCC2` here?
**A.** 14.6%

**Q.** Which growth inhibition does the source give for `Cc1ccc2[nH]c3c(c2c1)CCCC3C(N)=O` (stereo unspecified) here?
**A.** 0.63%

**Q.** For `Nc1[nH]nc2nc(NCc3ccccc3)c3c(c12)CCN(Cc1ccccc1)C3`, which growth inhibition is on record?
**A.** 24.5%

**Q.** With `CCOC(=O)c1cc2c(=O)n3cccc(C)c3nc2n(CCc2ccccc2)c1=N` as the molecule, how does the growth inhibition read?
**A.** 16.5%

**Q.** Which growth inhibition does the source give for `OCCOCCN1CCN(C(c2ccccc2)c2ccc(Cl)cc2)CC1` (stereo unspecified) here?
**A.** 1.66%

**Q.** Which growth inhibition does the source give for `OC(CNCCCN1CCCCC1)COc1ccccc1` (stereo unspecified) here?
**A.** 4.57%

**Q.** With `Cc1nc2ccccn2c(=O)c1CCN1CCC(C(=O)c2ccc(F)cc2)CC1` as the molecule, how does the growth inhibition read?
**A.** 6.06%

**Q.** With `CCN1CCc2c(C#N)c(NCc3ccccc3)nc(N(CC)CC)c2C1` as the molecule, how does the growth inhibition read?
**A.** 67.3% (active)

**Q.** Which growth inhibition does the source give for `O=C(Nc1ccccc1C(=O)NCCCn1ccnc1)c1ccccc1` here?
**A.** -0.68%

**Q.** With `Clc1ccc2[nH]c3c(NCCN4CCOCC4)ncnc3c2c1` as the molecule, how does the growth inhibition read?
**A.** 34.3%

**Q.** Which growth inhibition does the source give for `CC(C)OCCCn1c(=N)c(C(N)=S)cc2c(=O)n3ccccc3nc21` here?
**A.** 42.5%

**Q.** For `CC(=O)/C(C#N)=C1\NC(=O)C(Cc2ccccc2Cl)S1` (stereo unspecified), which growth inhibition is on record?
**A.** 61.9% (active)

**Q.** Which growth inhibition does the source give for `O=C(Oc1ccccc1N1C(=O)CCC1=O)c1ccco1` here?
**A.** 6.54%

**Q.** Which growth inhibition does the source give for `CC(=O)Nc1ccc(Oc2ccc3nc(C)[nH]c3c2)cc1` here?
**A.** 10.6%

**Q.** With `c1ccc2c(c1)[nH]c1c(N3CCC4(CC3)OCCO4)ncnc12` as the molecule, how does the growth inhibition read?
**A.** 34%

**Q.** Which growth inhibition does the source give for `COc1ccc(Oc2nc3c(c(=O)n(C)c(=O)n3C)n2Cc2cccc(OC)c2)cc1` here?
**A.** 27.7%

**Q.** Which growth inhibition does the source give for `CC(NC(=O)OCc1ccccc1)C(=O)OCN1C(=O)c2ccccc2C1=O` (stereo unspecified) here?
**A.** 2.01%

**Q.** With `Nc1nc(Cl)nc2c1ncn2[C@@H]1O[C@H](CO)[C@@H](O)[C@H]1O` as the molecule, how does the growth inhibition read?
**A.** 33.3%

**Q.** Which growth inhibition does the source give for `O=C(O)c1cc(O)c2c(c1)C(=O)c1cccc(O)c1C2=O` here?
**A.** 59.2% (active)

**Q.** Which growth inhibition does the source give for `CC(C)C1Cc2c(sc3c2c(=O)n(Cc2ccccc2)c2nncn32)CO1` (stereo unspecified) here?
**A.** 25.2%

**Q.** Which growth inhibition does the source give for `N#CC1=C(N)NC(SCc2ccc(F)cc2)=C(C#N)C12CCCCC2` here?
**A.** 84.3% (active)

**Q.** With `Cn1c(=O)n(CCC(=O)O)c2ccccc21` as the molecule, how does the growth inhibition read?
**A.** 1.48%

**Q.** With `Cc1ccccc1N1C(=O)CC(Sc2nnc(-c3ccccc3)o2)C1=O` (stereo unspecified) as the molecule, how does the growth inhibition read?
**A.** 56.6% (active)

**Q.** For `C=CCOC(=O)C1=C(C)NC(SCC(=O)Nc2ccc(C)c(Cl)c2)=C(C#N)C1c1ccco1` (stereo unspecified), which growth inhibition is on record?
**A.** 84.2% (active)

**Q.** With `C=CCc1cccc(/C=N/c2ncn[nH]2)c1O` as the molecule, how does the growth inhibition read?
**A.** 0.97%

**Q.** With `Fc1ccccc1-c1nc(NCCCN2CCOCC2)c2ccccc2n1` as the molecule, how does the growth inhibition read?
**A.** 4.04%

**Q.** With `COC(=O)COc1ccc(Oc2nc(SC)nc(N(C)C)n2)nn1` as the molecule, how does the growth inhibition read?
**A.** -1.19%

**Q.** For `COc1ccc(/C=N/n2cncn2)cc1COc1ccc(NC(C)=O)cc1`, which growth inhibition is on record?
**A.** 5.25%

**Q.** With `COc1ccc(C2N3CC4(C)CN2CC(C)(C3)C4O)cc1OC` (stereo unspecified) as the molecule, how does the growth inhibition read?
**A.** 0.13%

**Q.** With `Clc1ccc(COc2ccccn2)c(Cl)c1` as the molecule, how does the growth inhibition read?
**A.** 1.66%

**Q.** With `O=C(O)CCCC(=O)Nc1ccn(-c2ccccc2)n1` as the molecule, how does the growth inhibition read?
**A.** -9.55%

**Q.** With `CC1(C)CC(=O)C(C=N)=C(O)C1` as the molecule, how does the growth inhibition read?
**A.** 1.41%

**Q.** For `O=C(O)CCCc1ccccc1`, which growth inhibition is on record?
**A.** -1.26%

**Q.** With `CC(C)(C)c1nnc2sc(SCC(=O)c3ccccc3)nn2c1=O` as the molecule, how does the growth inhibition read?
**A.** -7.24%

**Q.** For `CCOC(=O)CSC1=C(C#N)C(c2ccc(C)cc2)C(C(=O)OC)C(=O)N1` (stereo unspecified), which growth inhibition is on record?
**A.** 8.41%

**Q.** Which growth inhibition does the source give for `CCOC(=O)CC1=C(C(=O)OCC)C(c2cc(OC)c(OC)cc2OC)C(C#N)=C(N)O1` (stereo unspecified) here?
**A.** -5.45%

**Q.** Which growth inhibition does the source give for `CCC(NC(=O)Nc1nnc(C(F)(F)F)s1)(C(F)(F)F)C(F)(F)F` here?
**A.** 81.7% (active)

**Q.** Which growth inhibition does the source give for `COc1ccc(C2=CC(c3cccc(OC)c3)n3nnnc3N2)cc1` (stereo unspecified) here?
**A.** 27.1%

**Q.** For `CN1CCN(CCCCOc2ccc(F)cc2)CC1`, which growth inhibition is on record?
**A.** 3.19%

**Q.** For `O/N=C1\CCc2cc(Cl)ccc21`, which growth inhibition is on record?
**A.** -5.2%

**Q.** Which growth inhibition does the source give for `N#Cc1c(NCCN)nc(NCc2ccccc2)c2c1CCN(Cc1ccccc1)C2` here?
**A.** 91.8% (active)

**Q.** For `OCCNc1ncnc2c1c(-c1ccccc1)c(-c1ccccc1)n2Cc1ccco1`, which growth inhibition is on record?
**A.** 53.2% (active)

**Q.** Which growth inhibition does the source give for `Cn1c(N2CCOCC2)nc2c1c(=O)n(Cc1ccc(Cl)cc1)c(=O)n2C` here?
**A.** 17.2%

**Q.** With `CCOC(=O)c1cc2c(=O)n3ccccc3nc2n(Cc2ccccc2Cl)c1=N` as the molecule, how does the growth inhibition read?
**A.** 52.6% (active)

**Q.** For `CCOc1ccc(C2=Nn3c(nnc3-c3ccccc3OC)SC2)cc1`, which growth inhibition is on record?
**A.** 66% (active)

**Q.** With `OC(CCN1CCCCC1)(c1ccccc1)C1CCCCC1` (stereo unspecified) as the molecule, how does the growth inhibition read?
**A.** 1.96%

**Q.** With `COc1cccc(OC)c1OCCN1CCN(C(=O)c2ccco2)CC1` as the molecule, how does the growth inhibition read?
**A.** 2.2%

**Q.** For `CCOC(=O)c1[nH]c2cc3c(cc2c1NC(=O)CN1CC(C)CC(C)C1)OCO3` (stereo unspecified), which growth inhibition is on record?
**A.** 6.05%

**Q.** For `COc1cc(C2CC(C(F)(F)F)n3ncc(C(=O)O)c3N2)cc(OC)c1OC` (stereo unspecified), which growth inhibition is on record?
**A.** 2.64%

**Q.** With `O=C(NCc1cccnc1)/C(=N\O)c1ccccc1` as the molecule, how does the growth inhibition read?
**A.** 0.76%

**Q.** Which growth inhibition does the source give for `Cc1cccc(NC(=O)c2cc(N3CCOCC3)nc3ccccc23)c1` here?
**A.** 2.86%
